# Screens from PubChem.
# CHX counter – counter-screen for Shiga toxin inhibitors: cycloheximide protein synthesis inhibition; max response, %; actives 12% (n = 300,000); cell reporter, cycloheximide protein synthesis inhibition counterscreen; in the data active = max response mostly above about 13%, no sharp cut-off; inactive = mostly below about 14%; note: read at 38.3 µM for the half of the compounds with a filed dose; 0% is about no effect
# Pf growth 96h – P. falciparum growth inhibition at 96 hours; P. falciparum luciferase reporter growth, 96 h; Potency, µM (doses to about 28.7 µM), inactives show top-dose activity change, negative = inhibition, actives largely listed as inhibitors; actives 6.9% (n = 320,000); AID 504834; note: potency is the fitted concentration of half-maximal effect; % is set by controls: 0 for no effect and ±100 for the full control effect
#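 Compounds incubated with erythrocytes infected by luciferase-expressing P. falciparum (2% hematocrit, 0.05% parasitemia final) for 96 hours, 37 C in 5% CO2. Growth inhibition scored as decreased luciferase luminescence.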
# Sm TGR block – S. mansoni TGR enzyme inhibition. AID 485364. purified TGR, DTNB reduction, TNB absorbance 405 nm. Q962Y6. actives 3% (n = 360,000). Potency, µM (doses to about 114 µM), without a hit: top-dose activity change, negative = inhibition, hits mostly inhibitors; note: potency is the fitted concentration of half-maximal effect; % is set by controls: 0 for no effect and ±100 for the full control effect; nearly all actives have a fitted effect of over 60% in size
#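 TGR 20 nM + NADPH 100 uM (dispensed conc.), cpd preinc 15 min RT; start with NADPH (500 uM addition) then DTNB (15 mM addition). Kinetic TNB absorbance, 405 nm filter. Four-parameter Hill fit across titration.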
# NS1 inh – influenza NS1 inhibition; Potency, µM (highest dose often 46.1 µM), inactives show at the top dose activity, positive = more growth; actives 0.4% (n = 270,000); AID 2326; calls by dose curve; note: potency is the fitted concentration of half-maximal effect; actives are rising curves; nearly all actives have a fitted effect of over 50% in size
#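 In this qHTS, NS1 from influenza A is expressed in budding yeast, where it slows growth. Cells are switched from glucose to 2% galactose medium (pH 6.0, -URA), treated with compound, and growth recovery is read at OD600.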
# Pf growth 48h – inhibits P. falciparum growth in the first generation, 48 h | P. falciparum luciferase growth in erythrocytes, 48 h | Potency, µM (titrated, usually from 28.7 µM), for inactives: at the top dose activity change, negative = inhibition, usual class: inhibitors | actives 5.9% (n = 310,000) | AID 504832; note: potency is the fitted concentration of half-maximal effect; % is set by controls: 0 for no effect and ±100 for the full control effect
#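 Here the parasites carry a stable luciferase gene and grow inside erythrocytes in Albumax-based RPMI medium with compound for one erythrocytic cycle. Activity is scored as loss of luminescent signal.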
# Shiga toxin inh – inhibitors of Shiga toxin in Vero cells; Vero cells, Shiga toxin protein synthesis inhibition reporter; inhibition, % at 38.7 µM; actives 9.2% (n = 290,000); AID 2315; in the data active = inhibition mostly above about 28%, no sharp cut-off; inactive = mostly below about 43%; note: 0% is about no effect
# * marks the source's active call; other numbers are inactive results; i = inactive; ? = inconclusive; nt = not tested or not shown; [ ] = dose if it differs, or a comment. Rows were chosen to be rich in hits. Some 21% of all compounds tested hit in one or more screens of this group. Unless noted, calls come from the whole dose curve; as a rule, active = well fitted curve in the direction sought with a large enough effect; inconclusive = small, poorly fitted or top-dose-only effect, or another doubt; inactive = no such curve, though single readings can be large; an effect the other way counts as inactive or inconclusive.
SMILES,CHX counter,Pf growth 96h,Sm TGR block,NS1 inh,Pf growth 48h,Shiga toxin inh
O=C(CCCOC(=O)c1ccc(O)cc1O)c1ccccc1,nt,-19%,-5%,nt,7%,nt
Cc1cc(C)c(C)c(S(=O)(=O)NC(C(=O)O)C(C)C)c1C (stereo not drawn),1,12%,-2%,2%,13%,1
Cc1onc(-c2ccccc2Cl)c1C(=O)Nc1ncn[nH]1,-1,28%,-1%,6%,-3%,23
C[C@@]1(C(=O)O)CCC[C@@H]1C(=O)O,nt,nt,nt,-1%,nt,nt
COc1cc(/C=C2\C(=N)N3N=C(S(C)(=O)=O)SC3=NC2=O)ccc1OS(=O)(=O)c1ccc(C)cc1,24*,?,-50%,2%,-12%,20
Nc1nonc1-c1noc(CCCCCN2C(=O)c3ccccc3C2=O)n1,75*,13µM*,5%,-3%,40%,148*
COc1ccc(-c2cc(C(F)(F)F)nc(SCC(=O)NCc3ccc(Cl)cc3)n2)cc1,nt,nt,-4%,nt,nt,nt
CCCCC(=O)Nc1ccc(C(=O)NCCc2ccccc2)cc1,31*,?,-15%,-3%,13%,11
CCc1ccc(NC(=O)Cn2c(=O)n(CCCC(=O)NCCc3ccc(OC)c(OC)c3)c(=O)c3ccccc32)cc1,nt,nt,10%,nt,nt,nt
Cc1nn(C)c2c1c(-c1ccccc1)cc(=O)n2CC(=O)NC(C)(C)C,nt,nt,-11%,nt,nt,nt
CCN(CC)S(=O)(=O)c1ccc(C(=O)NCCCN=C2NS(=O)(=O)c3ccccc32)cc1,-1,8.3µM*,1%,1%,?,-9
CCOC(=O)c1c(C)n(C)c2ccc(O)cc12,nt,?,nt,nt,-13%,nt
CCc1ccc2oc(=O)cc(CN3CCC(C)CC3)c2c1,-6,2.9µM*,4%,1%,1.3µM*,-11
CCC(=O)Nc1nnc(SCc2ccc(F)cc2)s1,0,-30%,6%,5%,-2%,32
C=CCC(C)(NCc1ccccc1)c1ccco1 (stereo not drawn),-3,13%,4%,-6%,26%,-4
O=c1[nH]nc(-c2ccc(F)cc2)cc1Cc1ccc(F)cc1,-2,0%,1%,2%,1%,9
Cc1ccc(Cc2cc(-c3ccc(C)cc3)n[nH]c2=O)cc1,40*,32%,14%,-2%,16%,52*
CCc1nc(Sc2nnnn2-c2ccccc2)c2c3c(sc2n1)CCCC3,1,?,5%,10%,12µM*,-6
COCC(C)NC(=O)Cc1ccc(Cl)cc1 (stereo not drawn),-3,17%,4%,5%,29%,-8
O=C(Nc1ccc2cn[nH]c2c1)c1ccc(Cl)c(S(=O)(=O)N2CCOCC2)c1,45*,?,-16%,6%,?,5
Cc1ccc(CNc2ccc(N3CCOCC3)c(Cl)c2)cc1,22*,10µM*,-14%,-7%,27%,30*
CC1(C)CC(=O)C2=C(C1)N(c1cccnc1)C(N)=C(C#N)C2c1cccs1 (stereo not drawn),2,?,50µM*,17%,-25%,11
COc1ccc(CN2CCCC(CO)(Cc3cccc(Cl)c3)C2)cc1OC (stereo not drawn),-2,?,4%,7%,-19%,-8
O=C(COC(=O)c1ccccc1Br)Nc1ccc(F)cc1,36*,12%,1%,-5%,30%,98*
S=C(NCc1cccs1)Nc1cccc(Cl)c1,10,?,-21%,-10%,?,5
SMILES,CHX counter,Pf growth 96h,Sm TGR block,NS1 inh,Pf growth 48h,Shiga toxin inh
CC(=O)c1ccc(NC(=O)COC(=O)c2ccc(F)cc2F)cc1,13*,3%,5%,-12%,20%,32
COc1ccc(NC2CCCN(C(=O)CSc3ccccc3)C2)cc1OC (stereo not drawn),-3,5%,-23%,7%,-25%,-32
CC(/C=C1\SC(=S)N(CC(=O)O)C1=O)=C\c1ccccc1,-3,-14%,-15%,2%,8%,-10
COc1cc(C(=O)NCC(=O)OC(C)C(=O)Nc2ncc(Cl)cc2Cl)cc(OC)c1OC (stereo not drawn),15,11%,1%,nt,10%,-3
CC1=NN(c2nc(-c3ccc(C)cc3)cs2)C(=O)C1N=Nc1ccc2ccccc2c1 (stereo not drawn),18*,?,-9%,16%,47%,72
CCCCCCC(=O)O[C@H]1CC[C@H]2[C@@H]3CCC4CC(=O)C=C(C)[C@]4(C)[C@H]3CC[C@]12C (stereo partly drawn),nt,6.7µM*,nt,nt,4.8µM*,nt
Cc1nc2ccccn2c1C(=O)NNC(=S)Nc1ccccc1,7,-6%,1%,2%,?,-1
CCc1ccccc1NC(=O)CC1NCCNC1=O (stereo not drawn),nt,nt,-4%,nt,nt,nt
COc1ccc(N(C(=O)c2snc(C(N)=O)c2N)C(C(=O)NCC2CCCO2)c2ccc3ncccc3c2)cc1OC (stereo not drawn),-5,-13%,-3%,-10%,?,0
Cc1cc(C(C)(C)C)ccc1OCCCCN1CCCC1,30*,3%,11%,7%,?,6
Cc1ccc(Cl)cc1N1CCN(C(=O)c2ccccc2SCC(=O)N2CCCC2)CC1,nt,?,-11%,nt,?,nt
CCC(C)NC(=O)Cn1cc(S(=O)(=O)N2CCN(c3ccccc3F)CC2)c2ccccc2c1=O (stereo not drawn),-4,?,-2%,-27%,?,-9
COCCNC(=O)C1Cc2c(ccc3ccccc23)O1 (stereo not drawn),15*,46%,nt,-4%,39%,37
Cc1ccc(/C=C/C(=O)N2CC(C)CC(C)C2)o1 (stereo not drawn),11,51%,2.8µM*,-17%,13%,5
CCN(CC)C(=O)CSc1nc2ccc(NC(=O)CSc3nnc(COc4ccccc4C)n3C)cc2s1,0,9.3µM*,-27%,-12%,?,-3
COC(=O)c1ccccc1NC(=S)NC(=O)c1ccccc1,9.0*,39%,11µM*,-8%,57%,49
Cc1cccc(C(=O)N/N=C/c2ccncc2)c1,14*,?,5%,-8%,32%,6
CC(C)CC(=O)Nc1ccc(S(=O)(=O)Nc2nccs2)cc1,-5,-2%,10%,1%,6%,-10
O=C(O)CSc1cc(NS(=O)(=O)c2ccc(Cl)cc2)c2ccccc2c1O,14,?,7.1µM*,-40%,?,18
Brc1c(CSc2nnc(-c3ccco3)o2)nc2ccccn12,22*,-19%,3%[11.4 µM],-129%,nt,56
Cc1nc(-c2ccc(C(=O)Nc3cc(S(N)(=O)=O)ccc3C)cc2)cs1,14*,?,10%,29%,-16%,56*
CN(C)CC(C(=O)c1ccccc1)c1ccccc1 (stereo not drawn),-4,nt,35µM*,-40%,?,-16
Cc1cc(C)n(-c2ccc(NC(=O)C3CCN(Cc4ccc(C)o4)CC3)cc2)n1,1,15µM*,?,3%,13µM*,-3
COC(=O)c1ccc(C(=O)OC)c(NC(=O)c2cnn3c(C(F)F)cc(-c4ccccc4)nc23)c1,nt,nt,16%,nt,nt,nt
